Compound activity: PubChem BioAssay, National Center for Advancing Translational Sciences (NCATS)
SNCA expr inh: Primary qHTS assay for inhibitors of alpha-synuclein gene (SNCA) expression. HEK-293 SNCA-luciferase knock-in, luminescence, 24 h. Potency, µM (highest dose often 57.2 µM), for the others: at the top dose activity change, negative = inhibition, usual class: inhibitors. hit rate 0.17% among 140,000;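 note: potency is the fitted concentration of half-maximal effect; plate controls were DMSO cells for no effect and cell-free wells for full effect; nearly all actives have a fitted effect of over 45% in size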
NIH3T3 tox: Cytotoxic Profiling in NIH 3T3 Cell Line of Diverse Libraries Using Quantitative High-Throughput Screening; NIH 3T3 viability, CellTiter-Glo ATP luminescence, 48-72 h; Potency, µM (titrated, usually from 96.7 µM), for the others: top-dose activity change, negative = cytotoxicity, actives largely listed as inhibitors; hit rate 4.3% among 94,000; AID 1345082, 2018; note: potency is the fitted concentration of half-maximal effect; nearly all actives have a fitted effect of over 55% in size
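Luminescent ATP readout (CellTiter-Glo, 10 min RT) after 48 or 72 hr compound exposure of NIH 3T3 cells seeded at 400 cells/well in 1536-well format; quantitative HTS.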
HEK293 tox: Cytotoxic Profiling in HEK 293 Cell Line of Diverse Libraries Using Quantitative High-Throughput Screening; HEK 293 viability, ATP luminescence (CellTiter-Glo), 48-72 h; hit rate 6.6% among 94,000; AID 1345083, 2018; Potency, µM (doses to about 115 µM), without a hit: at the top dose activity change, negative = cytotoxicity, most hits filed as inhibitors; note: potency is the fitted concentration of half-maximal effect; nearly all actives have a fitted effect of over 60% in size
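Read-out: CellTiter-Glo ATP luminescence. Cells: HEK 293, 250 cells/well. Exposure: 48 or 72 hr, 37 degree Celsius.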
FLuc inh: Firefly luciferase inhibition profiling of diverse chemical library using quantitative high-throughput screening | Potency, µM (series often up to 115 µM), most hits filed as inhibitors | AID 1347043, 2019 | purified P. pyralis luciferase, luminescence, biochemical | hit rate 2.5% among 76,000; note: potency is the fitted concentration of half-maximal effect; nearly all actives have a fitted effect of over 65% in size
Target sequence (P08659 whole entry, looked up): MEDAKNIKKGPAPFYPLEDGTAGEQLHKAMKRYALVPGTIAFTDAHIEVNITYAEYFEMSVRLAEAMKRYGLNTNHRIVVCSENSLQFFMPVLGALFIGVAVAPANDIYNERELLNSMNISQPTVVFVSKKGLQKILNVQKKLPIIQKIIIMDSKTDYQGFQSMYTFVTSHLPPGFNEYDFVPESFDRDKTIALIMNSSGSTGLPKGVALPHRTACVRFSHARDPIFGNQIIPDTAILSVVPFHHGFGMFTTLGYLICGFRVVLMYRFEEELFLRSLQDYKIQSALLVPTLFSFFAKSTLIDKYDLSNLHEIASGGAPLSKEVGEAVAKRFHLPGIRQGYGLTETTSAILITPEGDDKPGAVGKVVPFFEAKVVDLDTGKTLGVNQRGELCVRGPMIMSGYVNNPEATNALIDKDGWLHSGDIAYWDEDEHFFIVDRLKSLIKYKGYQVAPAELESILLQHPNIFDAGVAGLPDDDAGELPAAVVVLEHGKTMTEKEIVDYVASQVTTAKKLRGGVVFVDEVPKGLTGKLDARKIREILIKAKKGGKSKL
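Luminescence read by CCD imager after adding enzyme (10nM final) to wells holding compound, titrated in qHTS. Substrates 10uM each D-luciferin and ATP; buffer 50mM Tris acetate pH 7.5, 10mM Mg acetate, Tween-20, BSA.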
HEK293 viab: GF-AFC viability counterscreen for inhibitors of alpha-synuclein gene (SNCA) expression. HEK-293-SNCA-luc viability, GF-AFC fluorescence, 24 h. Potency, µM (top dose mostly 57.1 µM), inactives show top-dose activity change, negative = cytotoxicity, actives largely listed as cytotoxic. hit rate 0.12% among 150,000;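 note: potency is the fitted concentration of half-maximal effect; 0% = DMSO-treated cells and -100% = medium-only wells without cells; nearly all actives have a fitted effect of over 30% in size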
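HEK-293-SNCA-luc cells (1500/well) plated 24 h, then exposed 24 h to a dilution series; GF-AFC added 30 min at 37C, fluorescence 405/540 nm; normalised to medium-only and DMSO wells, Hill fit.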
IP6K1 inhibitor: Primary qHTS assay for small molecule inhibitors of Inositol hexaphosphate kinase 1 (IP6K1) | hit rate 0.81% among 140,000 | IP6K1 kinase, ADP-Glo luminescence, 2 h; hits give low values | AID 1645851, 2021 | Inositol hexakisphosphate kinase 1 (Homo sapiens), Q92551 | activity change, % (series mostly up to about 58 µM); in the data active = activity change below about -25%
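ADP-Glo luminescence measures ADP made by human IP6K1 during a 2 h RT reaction with ATP/IP6 (mix at 1.3 mM/130 uM); top library doses 57.5 and 19.1 uM final.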
* = called active by the depositor; i = inactive; ? = inconclusive; . = not tested or not shown; ! = a repeat was not active; [ ] = another dose, or the depositor's remark. Rows were chosen to be rich in hits. Some 7.3% of all compounds tested hit in one or more screens of this group. Unless noted, calls come from the whole dose curve; as a rule, active = well fitted curve in the direction sought with a large enough effect; inconclusive = small, poorly fitted or top-dose-only effect, or another doubt; inactive = no such curve, though single readings can be large; an effect the other way counts as inactive or inconclusive. Unless noted, % is set by controls: 0 for no effect and ±100 for the full control effect.

SMILES | SNCA expr inh | NIH3T3 tox | HEK293 tox | FLuc inh | HEK293 viab | IP6K1 inhibitor
C#CCNC(=O)c1cc(-c2ccccc2OC)c2cccn2n1 | 22.6% | -12.9% | -22.5% | . | -5.8% | -8.7
C[S+](=O)([O-])CCn1ncc2cc(OCC3CCN(c4ncccn4)CC3)ccc21 | ? | -4.5%[138 µM] | ? | 44.7µM* | -1.1%[87.6 µM] | 4.5
COc1ccc(-c2ccnc3nc(Cc4cc(F)cc(F)c4)nn23)c(F)c1 | ? | ? | 39.8µM* | i | 4.0% | 0.4
Cc1ccc(C(=O)N2CCC3(CC2)C(=NC2CCCCC2)NC(=O)N3c2cc(F)cc(F)c2)cc1 | -2.4% | 31.6µM* | -2.7% | . | -14.3% | -11.8
Cc1ncsc1CN1CCC2(CC1)CC(Cc1nc(-c3ccccc3)no1)CCO2 (configuration not stated) | 0.8% | ? | 17.8µM* | i | -13.3% | -9.6
CC1Oc2ccc(NC(=O)Cc3ccc(F)cc3)cc2CN(CC2CC2)C1=O (configuration not stated) | -10.8% | ? | 39.8µM* | i | 1.6% | -1.4
CN1C[C@@H](NC(=O)c2cccs2)C[C@H]1c1nc(-c2ccc(F)cc2)no1 | 30.4%[87.6 µM] | ? | 89.1µM* | i | -5.3%[87.6 µM] | 3.3
CC(C)c1nc2c(c(-c3ccc(O)cc3)n1)CN(Cc1cccc(C(F)(F)F)c1)CC2 | ? | 22.4µM* | 31.6µM* | i | -18.8% | -0.9
CC(NC(=O)c1cc(-c2ccccc2C(F)(F)F)nc2c1cnn2C)C(C)(C)C (configuration not stated) | . | ? | 44.7µM* | . | . | 14.3
COc1ccc(-c2cc(-c3ccncc3)cn3cncc23)cc1 | ? | 35.5µM* | ? | i | -15.1%[87.6 µM] | -12.6
CC(=O)Nc1cccc(C(=O)N2CCCC(n3cc(-c4nc(C5CC5)no4)nn3)C2)c1 (configuration not stated) | -3.8% | i | 8.9% | i | -2.2% | 0.0
CCOCCNC(=O)C1CCCN1C(=O)c1cccc(-c2cccc(OC)c2)c1 (configuration not stated) | 1.2% | -23.4% | -28.6% | . | -3.0%[12.5 µM] | -3.3
O=C(c1ccc(Nc2nccc(-c3cc4ccccc4s3)n2)cc1)N1CCC(N2CCCC2)CC1 | ? | . | . | . | 29.9µM*! | -1.1
Cc1nn(-c2ccccc2)c2c1C(C1CC1)N(C1CCN(C(=O)c3ccccc3)C1)C2=O (configuration not stated) | . | 14.1µM* | ? | . | . | 4.9
O=C(CC1CCOC2(CCN(C(=O)c3cccs3)CC2)C1)N1CCCC1 (configuration not stated) | 1.0% | -17.1% | -8.3% | . | -0.4% | -1.0
O=C1CN(Cc2ccc(-c3cc(F)cc(F)c3)cc2)CCN1c1cc(Cl)ncn1 | -11.0% | ? | ? | i | 0.6% | 10.1
CN1CCCCCC(O)c2cc(C(=O)Nc3cccc(OC(F)(F)F)c3)ccc21 (configuration not stated) | -27.0% | 28.2µM* | 25.1µM* | i | -18.8% | 4.6
CC(=O)N1CCC(CC(=O)NCC(=O)N2CCCCCCNC(=O)CC2c2ccccc2)CC1 (configuration not stated) | 12.5% | -7.8% | -23.7% | i | 6.3% | 1.8
Cc1cc(C)c(CNC(=O)c2nc(-c3ccc(CO)cc3)cc3c2ccn3C(C)C)c(=O)[nH]1 | -20.6% | ? | 79.4µM* | i | -8.3% | -6.3
NC(=O)[C@@H]1CN(C(=O)c2cccc(F)c2)C[C@H]1COc1ccccc1 | -9.4% | -4.2% | ? | i | 3.3% | 0.0
CC(C)Nc1ccc(-c2nc(-c3ccccn3)no2)cc1[N+](=O)[O-] | -16.8% | . | . | . | -12.3% | 1.1
Cc1ccc(-c2ccccc2CN2CCC(C(=O)N3CCOCC3)CC2)cc1Cl | -10.2% | ? | 79.4µM* | . | -4.2% | 5.6
COc1ccc(CCNC(=O)C2(Cc3ccccc3)CCCCC(=O)N2)cc1OC (configuration not stated) | 5.8% | -25.3% | -8.7% | . | 4.0% | -9.5
CN(C)c1ccc(CN2CCCC3(C2)C(=NC2CCCCC2)NC(=O)N3c2cc(F)cc(F)c2)cc1 (configuration not stated) | ? | ? | 79.4µM* | . | ? | -11.0
COc1ccc(-c2cc3c(=O)n(CCNC(=O)c4ccccn4)ccn3n2)cc1 | 64.2% | -27.1% | -26.9% | 7.94µM* | -0.8% | -2.3
SMILES | SNCA expr inh | NIH3T3 tox | HEK293 tox | FLuc inh | HEK293 viab | IP6K1 inhibitor
COc1ccccc1Nc1ccnc(N2CCCC(C(=O)NCCc3ccc(Cl)cc3)C2)n1 (configuration not stated) | ? | ? | ? | . | -22.9%[12.5 µM] | 8.3
CC(C)C(=O)NC1CCN(c2ccnc3ccnn23)C1 (configuration not stated) | -7.3%[87.6 µM] | ? | ? | . | 3.3%[87.6 µM] | 12.3
O=C(NCc1cccc(Cl)c1)C1CCCN(c2ccnc3ccnn23)C1 (configuration not stated) | -6.7% | ? | ? | . | -16.4% | 12.2
COc1ccc(CCNC(=O)CC(c2ccccc2OC)c2c[nH]c3ccccc23)cc1OC (configuration not stated) | -9.2% | ? | ? | i | -8.5% | 19.2
COc1ccc(-c2cc3c(=O)n(CCNC(=O)c4cc(F)cc(F)c4)ccn3n2)cc1 | 67.3% | ? | ? | 2µM* | -5.0% | 5.3
O=C(N[C@H]1CCN2C(=O)c3cc(-c4cccc(C(F)(F)F)c4)ccc3NC(=O)[C@@H]2C1)c1ccncc1 | ? | ? | 39.8µM* | i | -7.4% | 3.5
N#Cc1cccc(C(=O)N2CCOCCNC(=O)CC2)c1 | -17.4% | -12.2% | -0.1% | i | 8.4% | 6.6
CC(=O)Nc1ccc(CN2CCCCC23Cc2ccccc2CN(C(C)=O)C3)cc1 (configuration not stated) | -7.5% | -1.6% | -3.1% | . | 7.6% | -7.8
CN(CCc1ccccn1)[C@@H]1[C@H](O)[C@H](CO)O[C@@H]1CN(Cc1ccc(F)cc1)Cc1ccc(F)cc1 | -8.8% | 50.1µM* | 35.5µM* | i | -21.3% | -1.0
Cc1nc2c(c(-c3ccc(O)cc3)n1)CN(Cc1ccc(C(F)(F)F)cc1)CCC2 | -10.5% | ? | 31.6µM* | i | 0.8% | -0.7
COc1cccc(-c2ccc(CN3CCCC(NC(=O)c4ccccc4F)C3)cc2)c1 (configuration not stated) | ? | ? | 39.8µM* | . | -8.8% | -3.5
Cc1ccc(C(=O)N2CCC(N3CCCC(C(=O)N4CCCC4)C3)CC2)s1 (configuration not stated) | 3.0% | -13.2% | -16.6% | i | 4.6% | 12.4
CC(=O)N1CC2(CCCN(CC3CC3)C2)Cc2ccccc21 (configuration not stated) | -19.2% | i | i | . | -5.2% | -3.5
COc1ccccc1Nc1ccnc(N2CCN(C(=O)c3ccccc3F)CC2)n1 | ? | ? | 44.7µM* | . | -14.7% | 13.2
O=C(C1CCc2nnc(C3CCN([S+](=O)([O-])c4ccccc4Cl)CC3)n21)N1CCCCC1 (configuration not stated) | 11.0% | -20.2% | -1.2% | . | 2.0% | -11.2
